Laboratory results taken from PubChem BioAssay AID651660 (Broad Institute, 2012).
Among all 1,900 compounds or so, about 15 (0.8%) were called active.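 The calls were made as follows: active = every replicate shows at least 50% inhibition; inconclusive = mean inhibition at least 50% but some replicate below; inactive = the rest.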 For the sample, actives were picked, then their nearest neighbours and some compounds at random.

Target: DNA repair protein RAD52 homolog (Homo sapiens) (UniProt P43351)
Sequence (P43351 whole entry, looked up): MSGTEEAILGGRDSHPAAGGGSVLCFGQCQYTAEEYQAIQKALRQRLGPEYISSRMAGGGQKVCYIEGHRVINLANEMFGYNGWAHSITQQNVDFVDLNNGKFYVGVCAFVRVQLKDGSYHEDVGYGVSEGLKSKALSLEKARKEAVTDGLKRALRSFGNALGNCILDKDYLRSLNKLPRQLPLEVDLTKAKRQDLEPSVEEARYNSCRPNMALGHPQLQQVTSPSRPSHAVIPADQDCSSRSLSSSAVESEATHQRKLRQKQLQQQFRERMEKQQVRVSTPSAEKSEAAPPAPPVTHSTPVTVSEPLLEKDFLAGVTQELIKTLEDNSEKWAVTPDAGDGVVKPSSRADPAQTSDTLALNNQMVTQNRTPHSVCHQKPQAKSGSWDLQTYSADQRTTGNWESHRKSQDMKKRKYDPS
Assay: RAD52 ssDNA annealing inhibitors, primary screen, biochemical, FRET, single point (AID 651660);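 also: 0% = median of neutral control wells and 100% = median of positive control wells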
Settings: Recombinant RAD52 ssDNA annealing, FRET fluorescence, 30 min; at 18.7 µM; active compounds read high

inhibition, inactive:
COc1cccc(=O)c2c(C)n(CC(=O)c3ccccc3)c(C)c12 -138%, Nc1ccc2nc(Cc3ccccc3)[nH]c2c1 33.4%, COc1ccc(-c2[nH]ncc2CN(CCO)Cc2cccs2)c(F)c1 -3.67%, COc1ccc(/C=C(/C#N)c2cccnc2)cc1OC -8.25%, CN(C)c1ccc(C(CN)c2c[nH]c3ccccc23)cc1 (centres undefined) -2.21%, CC(=O)N(CCC(Cc1ccccc1)c1ccc2c(c1)OCO2)Cc1ccc(Cl)cc1 (centres undefined) 16.3%, CCc1cccc(OC2OC(CO)C(O)C(O)C2NC(C)=O)c1 (centres undefined) -3.23%, CC(C)c1ccc(NC(=O)CNS(=O)(=O)c2ccc(F)cc2)cc1 3.93%, C(=C\c1ccc2ccccc2n1)/c1ccccc1 3.46%, CCOc1ccccc1Oc1coc2cc(OCC(=O)O)ccc2c1=O -12.3%, CC(C)CC(NC(=O)c1cccc(Cl)c1)C(=O)O (centres undefined) -8.58%, COc1ccc2[nH]c(CN3CCN(CC(C)C)C(CCO)C3)c(C)c2c1 (centres undefined) -14.8%, COc1ccc(S(=O)(=O)N2CCN(C(=O)COc3ccc4c(C)cc(=O)oc4c3)CC2)cc1 -4%, CCN(CC)c1ccc(C2=NNC(=O)CC2C)cc1[N+](=O)[O-] (centres undefined) -0.17%, CCN(Cc1ccncc1)Cc1nc(Cc2ccccc2Cl)no1 -13.8%, COC(=O)C1=CN(Cc2cccs2)C=C(C(=O)OC)C1c1cccc(Cl)c1 11.7%, O=c1c(-c2ccc3c(c2)OCCO3)coc2cc(OC3OC(CO)C(O)C(O)C3O)ccc12 (centres undefined) 2.13%, O=C(/C=C/c1c[nH]c2ccccc12)c1cccc2ccccc12 -25.7%, Cc1nc2cc3ccccc3cc2c(=O)[nH]1 -5.13%, CN(C)CCOC(c1ccccc1)c1ccccc1 (tested in a mixture with another compound) 0.693%, COc1ccc(C2C3=C(CC(C)(C)CC3=O)N(C)C3=C2C(=O)CC(C)(C)C3)cc1 -13.9%, CC(=O)c1cn(C)c(=O)[nH]c1=O -3.65%, O=C(N/C(=C/C=C\c1ccccc1)C(=O)N1CCOCC1)c1ccc(Br)cc1 8.04%, CC1(C)CC(=O)C(C(=O)CCCCC(=O)C2C(=O)CC(C)(C)CC2=O)C(=O)C1 -11.5%, Cc1ccc2c(c1)C(O)(C1COC(C)(C)CC1=O)C(=O)N2C (centres undefined) -1%, CN1C(=O)NC(c2ccc(O)cc2)C2=C1CN(c1cccc3ccccc13)C2=O (centres undefined) -2.34%, COC(=O)c1ccc(=O)n(Cc2ccco2)c1 -5.57%, COc1ccc(-c2noc(CCc3ccccc3)n2)cc1 -6.01%, Nc1ncnc2c1ncn2C1OC(CO)C(O)C1O (centres undefined) -0.087%, COc1ccc(C2NC(=O)c3ccccc3O2)c(OC)c1OC (centres undefined) -1.29%, CCN(CC)c1ccc([C@H]2[C@@H]3CCCC[C@]3(O)CCN2CC(=O)NCc2ccco2)cc1 -20.6%, CCc1oc2ccccc2c1C(=O)c1cc(Br)c(O)c(Br)c1 -13.4%, CC1(C)OC2OC(C(=O)N/N=C/c3ccccc3F)C3OC(C)(C)OC3C2O1 (centres undefined) -8.91%, CC(=O)OCC#CCSc1nc2ccccc2n1C -0.59%, CC(=O)N(CCC1(C(C)C)CCOC(C)(C)C1)Cc1ccco1 (centres undefined) -19%, CCOc1ccc(NC2OC(C)C(O)C(O)C2O)c([N+](=O)[O-])c1 (centres undefined) -2.79%, CC(OC(=O)c1cc(=O)[nH]c2ccccc12)C(=O)c1ccccc1 (centres undefined) 1.44%, CCC(C)NCCOCCOc1ccc(Cl)cc1Br (centres undefined) 9.51%, Cc1cccc(-n2c(Cc3ccccc3)n[nH]c2=S)c1 -6.53%, COc1ccc(NC(=S)NCCc2c[nH]c3ccccc23)cc1 7.25%, O=C(COc1ccccc1)Nc1ccc2c(c1)C(=O)N(CC1CCCO1)C2=O (centres undefined) -9.17%, CC(=O)NCCCC(=O)NC(CCC(=O)OCc1ccccc1)C(=O)OCc1ccccc1 (centres undefined) -10.8%, CCC(=O)Oc1ccc(C(=O)Nc2ccc([N+](=O)[O-])cc2)cc1 3.79%, CCn1c(N2CCN(CC(=O)c3c(C)n(C)c4ccc(OC)cc34)CC2)nc2c1c(=O)[nH]c(=O)n2C -1.17%, Cc1ccc2nc(C)c3c(c2c1)OC(C(C)(Cl)Br)C3 (centres undefined) 3.5%, COc1cc2cc(C(=O)O)n(C)c2c(OC)c1OC -3.98%, COC(=O)c1cc(-c2c(C)oc3cc(OC)ccc3c2=O)c(C)o1 2.67%, C[C@H](NC(=O)OC(C)(C)C)C(=O)NCC1CCC(C(=O)O)CC1 (some centres undefined) -0.108%, CC1(C)CC(=O)C2=C(C1)c1c(ccc3ccccc13)NC2c1ccco1 (centres undefined) -27.1%, CC(C)Oc1ccc(C(CC(=O)O)c2ccc(F)cc2)cc1 (centres undefined) -7.3%, NC(=O)[C@@H]1[C@@H]2C(=O)N(c3ccc(F)cc3)C(=O)[C@@H]2[C@H]2C=Cc3ccccc3N21 -124%, CN1CCc2c(n(CC(O)CN(CCO)CCO)c3ccccc23)C1=O (centres undefined) 11.3%, Cc1oc2c(CN3CCCC3)c(O)ccc2c(=O)c1-c1ccc(Cl)cc1 2.93%, COc1cccc(-n2cc(CNCc3c(C(=O)N(C)C)nc4ccc(Cl)cn34)cn2)c1 -5.77%, Cc1ccc2c(c1)C(O)(CC(=O)/C=C/C=C/c1ccccc1)C(=O)N2 (centres undefined) -10.7%, O=C(CN1C(=O)C2CCc3[nH]c4ccccc4c3C2C1=O)N1CCCC1 (centres undefined) -14.6%, CC[C@H](CO)NCCN[C@H](CC)CO -5.2%, O=c1oc2c(CN3CCN(CCO)CC3)c(O)ccc2cc1-c1ccccn1 -38.1%, CC1=C/C(=N\N=C2\NC(=O)C(CC(=O)Nc3ccccc3F)S2)CC(C)(C)C1 (centres undefined) -3.25%, COc1ccc(C(CC(=O)N2CCOCC2)C(C)C)cc1 (centres undefined) 4.92%, COc1cc(C2NCCc3c2[nH]c2ccccc32)ccc1OC(C)C (centres undefined) 1.55%

inhibition, active:
Nc1cccc2nc3ccccc3cc12 99.5%, OCCN1CCN(CCCN2c3ccccc3Sc3ccc(Cl)cc32)CC1 73.4%, CN(C)CCCN1c2ccccc2Sc2ccc(Cl)cc21 68.5%
